What all share (assay): DAPPL (digital affinity profiling via proximity ligation, sequencing); 10 mM Tris-HCl pH 7.5, 50 mM NaCl, 1 mM DTT, 4% glycerol, room temperature, 30 min; GST-TFs on glutathione beads, 16-mer random dsDNA library, 0.1% formaldehyde crosslink after washing; high values mean tight binding
One test has as its target T1, FEV (Homo sapiens, UniProt Q99581 1-238).
T1 sequence: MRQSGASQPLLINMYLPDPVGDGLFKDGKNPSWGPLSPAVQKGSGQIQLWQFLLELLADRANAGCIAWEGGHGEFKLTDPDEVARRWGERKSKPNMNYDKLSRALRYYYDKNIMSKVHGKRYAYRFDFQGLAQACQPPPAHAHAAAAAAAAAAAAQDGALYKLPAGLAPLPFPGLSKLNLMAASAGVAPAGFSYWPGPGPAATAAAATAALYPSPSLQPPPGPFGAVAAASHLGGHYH
The following applies: protein: recombinant; tags: N-terminal GST; dsDNA, one strand shown. Summed up:
(§1)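 Binding signal is each hexamer's read frequency for a factor divided by its frequency in the tag-only sample. The factors were GST-fused human transcription factors from yeast, captured on glutathione beads, DNA-barcoded and pooled with that sample. Pools were incubated with 200 nmole of a random double-stranded 16-mer DNA library in Tris/NaCl/DTT/glycerol buffer at room temperature for 30 min, then washed, crosslinked with 0.1% formaldehyde, proximity-ligated with BsaI/T4 ligase (1 h, 37 °C), PCR-amplified and sequenced on an Illumina NextSeq500.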

The next test deals with ETV5 (Homo sapiens, UniProt P41161 1-510). The following applies: protein: recombinant; tags: N-terminal GST; dsDNA, one strand shown. An outline of the steps: as §1
Chain of ETV5 (P41161 whole entry): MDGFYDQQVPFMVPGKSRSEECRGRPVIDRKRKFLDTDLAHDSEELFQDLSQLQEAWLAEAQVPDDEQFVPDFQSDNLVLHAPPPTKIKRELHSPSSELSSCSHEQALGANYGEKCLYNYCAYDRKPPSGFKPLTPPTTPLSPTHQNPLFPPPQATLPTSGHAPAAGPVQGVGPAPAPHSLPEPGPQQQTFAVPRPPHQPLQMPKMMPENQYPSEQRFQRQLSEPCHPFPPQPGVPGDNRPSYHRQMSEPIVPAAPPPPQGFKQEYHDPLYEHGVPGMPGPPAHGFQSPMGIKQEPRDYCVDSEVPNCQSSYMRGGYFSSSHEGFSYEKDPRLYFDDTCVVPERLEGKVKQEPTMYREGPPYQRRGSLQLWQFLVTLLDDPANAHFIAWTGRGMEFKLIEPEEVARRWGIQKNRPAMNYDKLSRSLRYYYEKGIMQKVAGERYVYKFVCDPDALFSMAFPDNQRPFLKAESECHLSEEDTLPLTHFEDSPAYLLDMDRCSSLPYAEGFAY
In the next test the target is HSF1 (Homo sapiens, UniProt Q00613 1-529). The following applies: protein: recombinant; tags: N-terminal GST; chain copies: 3; dsDNA, one strand shown. Summed up: as §1
Chain of HSF1 (Q00613 whole entry): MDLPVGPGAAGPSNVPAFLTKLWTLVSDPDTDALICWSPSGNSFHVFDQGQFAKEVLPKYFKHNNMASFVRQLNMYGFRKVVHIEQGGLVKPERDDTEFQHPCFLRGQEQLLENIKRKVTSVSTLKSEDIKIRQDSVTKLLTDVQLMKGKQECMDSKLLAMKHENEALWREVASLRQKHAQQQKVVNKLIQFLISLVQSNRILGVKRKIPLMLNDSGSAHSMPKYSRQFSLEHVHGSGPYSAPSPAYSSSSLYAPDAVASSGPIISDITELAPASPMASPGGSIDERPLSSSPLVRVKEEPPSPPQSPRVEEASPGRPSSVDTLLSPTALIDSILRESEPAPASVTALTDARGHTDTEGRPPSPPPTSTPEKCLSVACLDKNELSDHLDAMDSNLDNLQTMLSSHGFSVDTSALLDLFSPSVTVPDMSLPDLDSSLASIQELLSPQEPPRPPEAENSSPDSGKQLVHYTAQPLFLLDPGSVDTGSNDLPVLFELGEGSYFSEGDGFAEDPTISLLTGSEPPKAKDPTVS
In the next test the target is T2, SPIC (Homo sapiens, UniProt Q8N5J4 1-248).
T2 sequence: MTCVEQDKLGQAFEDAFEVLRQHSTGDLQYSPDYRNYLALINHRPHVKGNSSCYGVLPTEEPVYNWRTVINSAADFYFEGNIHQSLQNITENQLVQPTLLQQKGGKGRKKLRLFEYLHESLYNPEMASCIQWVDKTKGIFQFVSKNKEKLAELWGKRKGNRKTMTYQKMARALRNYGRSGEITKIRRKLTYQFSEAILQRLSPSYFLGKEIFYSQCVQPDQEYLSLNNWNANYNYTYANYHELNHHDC
The following applies: protein: recombinant; tags: N-terminal GST; dsDNA, one strand shown. An outline of the steps:
as §1

The target in a further test is ELF4 (Homo sapiens, UniProt Q99607 1-663). The following applies: protein: recombinant; tags: N-terminal GST; dsDNA, one strand shown. An outline of the steps: as §1
Chain of ELF4 (Q99607 whole entry): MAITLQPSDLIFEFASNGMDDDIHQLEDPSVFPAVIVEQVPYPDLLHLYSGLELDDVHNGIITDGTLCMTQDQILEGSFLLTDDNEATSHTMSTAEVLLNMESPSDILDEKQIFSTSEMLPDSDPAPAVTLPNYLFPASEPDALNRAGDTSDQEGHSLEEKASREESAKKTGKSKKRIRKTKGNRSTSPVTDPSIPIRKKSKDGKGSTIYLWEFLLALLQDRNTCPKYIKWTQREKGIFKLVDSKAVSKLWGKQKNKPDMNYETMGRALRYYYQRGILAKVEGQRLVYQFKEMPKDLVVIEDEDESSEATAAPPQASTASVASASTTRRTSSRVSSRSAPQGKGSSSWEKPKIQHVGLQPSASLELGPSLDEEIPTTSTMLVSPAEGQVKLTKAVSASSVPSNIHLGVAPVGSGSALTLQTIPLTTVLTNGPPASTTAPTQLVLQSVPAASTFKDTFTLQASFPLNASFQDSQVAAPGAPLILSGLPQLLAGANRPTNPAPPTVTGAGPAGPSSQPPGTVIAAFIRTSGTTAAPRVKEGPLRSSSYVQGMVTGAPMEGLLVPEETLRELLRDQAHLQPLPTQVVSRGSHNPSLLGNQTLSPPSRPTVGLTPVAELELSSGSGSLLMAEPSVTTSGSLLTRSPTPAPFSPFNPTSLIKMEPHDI
The next test addresses T3, ELK4 (Homo sapiens, UniProt P28324-2 1-405).
T3 sequence: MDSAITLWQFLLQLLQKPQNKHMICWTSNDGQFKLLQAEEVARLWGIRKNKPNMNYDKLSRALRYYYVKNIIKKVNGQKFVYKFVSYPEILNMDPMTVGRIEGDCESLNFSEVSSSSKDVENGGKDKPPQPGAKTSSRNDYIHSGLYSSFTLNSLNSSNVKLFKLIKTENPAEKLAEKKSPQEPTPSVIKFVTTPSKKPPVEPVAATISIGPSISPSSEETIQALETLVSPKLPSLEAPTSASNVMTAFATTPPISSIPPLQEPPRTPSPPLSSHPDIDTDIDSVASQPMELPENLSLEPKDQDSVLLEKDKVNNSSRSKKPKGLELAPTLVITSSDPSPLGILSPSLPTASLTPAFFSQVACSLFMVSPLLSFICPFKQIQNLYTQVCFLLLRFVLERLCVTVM
The following applies: protein: recombinant; tags: N-terminal GST; dsDNA, one strand shown. An outline of the steps: as §1

The target in the next test is T4, ETV2 (Homo sapiens, UniProt O00321 1-342).
T4 sequence: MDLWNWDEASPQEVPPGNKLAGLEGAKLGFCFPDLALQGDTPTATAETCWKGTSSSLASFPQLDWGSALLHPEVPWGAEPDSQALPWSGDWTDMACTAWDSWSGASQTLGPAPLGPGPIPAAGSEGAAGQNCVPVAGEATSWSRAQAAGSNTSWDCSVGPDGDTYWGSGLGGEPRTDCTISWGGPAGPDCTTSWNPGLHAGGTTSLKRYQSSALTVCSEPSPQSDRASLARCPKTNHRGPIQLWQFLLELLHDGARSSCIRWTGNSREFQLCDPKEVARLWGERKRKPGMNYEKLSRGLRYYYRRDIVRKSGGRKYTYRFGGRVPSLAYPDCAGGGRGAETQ
The following applies: protein: recombinant; tags: N-terminal GST; dsDNA, one strand shown. An outline of the steps: as §1

The target in a further test is T5, ELF3 (Homo sapiens, UniProt P78545 1-371).
T5 sequence: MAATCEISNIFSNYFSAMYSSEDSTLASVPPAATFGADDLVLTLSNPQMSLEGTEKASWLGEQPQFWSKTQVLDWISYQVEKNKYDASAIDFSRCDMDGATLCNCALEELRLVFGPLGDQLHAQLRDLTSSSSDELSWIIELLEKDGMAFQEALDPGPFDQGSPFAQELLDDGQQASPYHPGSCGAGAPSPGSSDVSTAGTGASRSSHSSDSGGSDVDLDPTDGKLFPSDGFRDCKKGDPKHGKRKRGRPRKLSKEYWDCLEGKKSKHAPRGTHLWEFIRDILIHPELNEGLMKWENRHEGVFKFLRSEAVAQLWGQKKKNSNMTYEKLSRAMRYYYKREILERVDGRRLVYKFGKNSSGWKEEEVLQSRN
The following applies: protein: recombinant; tags: N-terminal GST; dsDNA, one strand shown. An outline of the steps:
as §1

A further test deals with CRX (Homo sapiens, UniProt O43186 1-299). The following applies: protein: recombinant; tags: N-terminal GST; dsDNA, one strand shown. An outline of the steps:
as §1

A further test deals with ETV1 (Homo sapiens, UniProt P50549 1-477). The following applies: protein: recombinant; tags: N-terminal GST; dsDNA, one strand shown. Summed up: as §1
Chain of ETV1 (P50549 whole entry): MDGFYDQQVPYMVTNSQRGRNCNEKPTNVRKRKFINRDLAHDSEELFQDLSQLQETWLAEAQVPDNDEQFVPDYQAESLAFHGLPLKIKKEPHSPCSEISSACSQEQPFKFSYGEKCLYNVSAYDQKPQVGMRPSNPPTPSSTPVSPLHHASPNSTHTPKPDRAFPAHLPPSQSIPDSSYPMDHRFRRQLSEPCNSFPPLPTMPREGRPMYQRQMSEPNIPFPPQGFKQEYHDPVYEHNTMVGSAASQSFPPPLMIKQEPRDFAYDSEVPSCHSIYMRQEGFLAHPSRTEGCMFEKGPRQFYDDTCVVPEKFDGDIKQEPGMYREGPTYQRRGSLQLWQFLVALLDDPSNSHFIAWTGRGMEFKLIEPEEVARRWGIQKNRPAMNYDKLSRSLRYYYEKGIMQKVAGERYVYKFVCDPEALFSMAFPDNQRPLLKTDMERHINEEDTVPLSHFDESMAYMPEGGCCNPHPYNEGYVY
The next test deals with T6, ERF (Homo sapiens, UniProt P50548 1-548).
T6 sequence: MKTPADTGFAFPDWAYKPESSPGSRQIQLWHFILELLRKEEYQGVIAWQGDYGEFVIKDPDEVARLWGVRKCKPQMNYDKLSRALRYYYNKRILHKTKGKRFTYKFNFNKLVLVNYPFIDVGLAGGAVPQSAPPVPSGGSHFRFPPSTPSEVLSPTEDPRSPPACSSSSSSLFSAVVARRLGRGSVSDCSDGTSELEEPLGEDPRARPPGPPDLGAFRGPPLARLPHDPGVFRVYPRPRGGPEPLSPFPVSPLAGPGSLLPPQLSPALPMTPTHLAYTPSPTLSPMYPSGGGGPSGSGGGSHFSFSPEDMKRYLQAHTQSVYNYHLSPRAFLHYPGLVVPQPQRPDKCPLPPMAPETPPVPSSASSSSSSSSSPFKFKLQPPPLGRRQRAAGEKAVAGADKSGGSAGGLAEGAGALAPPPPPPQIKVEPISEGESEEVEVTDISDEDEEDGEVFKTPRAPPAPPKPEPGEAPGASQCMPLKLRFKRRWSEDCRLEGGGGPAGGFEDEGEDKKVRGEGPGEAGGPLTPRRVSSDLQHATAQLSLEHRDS
The following applies: protein: recombinant; tags: N-terminal GST; dsDNA, one strand shown. An outline of the steps: as §1

In another test the target is T7, ETV3L (Homo sapiens, UniProt Q6ZN32 1-361).
T7 sequence: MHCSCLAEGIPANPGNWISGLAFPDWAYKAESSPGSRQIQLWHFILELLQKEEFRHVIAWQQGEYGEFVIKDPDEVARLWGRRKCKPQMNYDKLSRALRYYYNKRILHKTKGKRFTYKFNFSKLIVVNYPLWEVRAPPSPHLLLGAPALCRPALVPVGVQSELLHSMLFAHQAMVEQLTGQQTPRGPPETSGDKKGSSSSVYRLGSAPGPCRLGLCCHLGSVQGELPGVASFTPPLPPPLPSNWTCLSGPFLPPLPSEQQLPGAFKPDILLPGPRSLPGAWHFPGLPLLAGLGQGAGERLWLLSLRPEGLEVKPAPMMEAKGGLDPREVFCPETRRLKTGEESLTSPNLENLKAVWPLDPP
The following applies: protein: recombinant; tags: N-terminal GST; dsDNA, one strand shown. An outline of the steps: as §1

For another test, the target named is T8, ETS2 (Homo sapiens, UniProt P15036 1-469).
T8 sequence: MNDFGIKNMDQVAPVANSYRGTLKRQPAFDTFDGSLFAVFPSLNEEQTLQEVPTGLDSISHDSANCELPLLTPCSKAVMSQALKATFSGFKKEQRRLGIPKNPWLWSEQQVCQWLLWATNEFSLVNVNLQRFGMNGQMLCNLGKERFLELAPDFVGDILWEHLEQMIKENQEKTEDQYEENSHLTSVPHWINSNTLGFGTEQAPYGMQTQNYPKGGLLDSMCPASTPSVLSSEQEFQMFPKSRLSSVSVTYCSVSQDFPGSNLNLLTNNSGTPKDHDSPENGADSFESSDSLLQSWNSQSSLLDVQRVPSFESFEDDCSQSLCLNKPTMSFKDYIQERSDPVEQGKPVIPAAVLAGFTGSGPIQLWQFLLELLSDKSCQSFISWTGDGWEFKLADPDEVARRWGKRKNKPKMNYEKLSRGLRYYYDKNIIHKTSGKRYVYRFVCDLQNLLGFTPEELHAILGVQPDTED
The following applies: protein: recombinant; tags: N-terminal GST; dsDNA, one strand shown. An outline of the steps:
as §1

For a further test, the target named is T9, SPDEF (Homo sapiens, UniProt O95238 1-335).
T9 sequence: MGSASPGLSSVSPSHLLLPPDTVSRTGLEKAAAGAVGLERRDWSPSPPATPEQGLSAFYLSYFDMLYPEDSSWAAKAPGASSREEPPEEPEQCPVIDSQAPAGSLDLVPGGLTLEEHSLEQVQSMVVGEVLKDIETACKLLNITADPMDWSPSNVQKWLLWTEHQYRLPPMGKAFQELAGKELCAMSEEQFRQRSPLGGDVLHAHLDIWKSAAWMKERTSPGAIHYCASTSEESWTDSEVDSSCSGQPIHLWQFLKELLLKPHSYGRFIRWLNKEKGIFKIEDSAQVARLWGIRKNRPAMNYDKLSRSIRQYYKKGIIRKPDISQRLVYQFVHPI
The following applies: protein: recombinant; tags: N-terminal GST; dsDNA, one strand shown. An outline of the steps:
as §1

A further test has as its target T10, ETV7 (Homo sapiens, UniProt Q9Y603 1-341).
T10 sequence: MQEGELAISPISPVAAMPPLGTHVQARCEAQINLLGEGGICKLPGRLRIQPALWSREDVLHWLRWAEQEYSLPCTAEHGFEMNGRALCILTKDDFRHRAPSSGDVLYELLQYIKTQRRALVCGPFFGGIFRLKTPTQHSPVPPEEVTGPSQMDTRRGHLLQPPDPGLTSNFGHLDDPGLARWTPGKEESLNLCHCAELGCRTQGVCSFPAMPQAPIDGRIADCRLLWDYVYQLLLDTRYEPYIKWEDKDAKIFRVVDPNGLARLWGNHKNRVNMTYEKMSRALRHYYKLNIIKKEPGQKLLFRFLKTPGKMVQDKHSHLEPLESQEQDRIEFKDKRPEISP
The following applies: protein: recombinant; tags: N-terminal GST; dsDNA, one strand shown. Summed up: as §1

In the next test the target is T11, ELF5 (Homo sapiens, UniProt Q9UKW6-2 1-255).
T11 sequence: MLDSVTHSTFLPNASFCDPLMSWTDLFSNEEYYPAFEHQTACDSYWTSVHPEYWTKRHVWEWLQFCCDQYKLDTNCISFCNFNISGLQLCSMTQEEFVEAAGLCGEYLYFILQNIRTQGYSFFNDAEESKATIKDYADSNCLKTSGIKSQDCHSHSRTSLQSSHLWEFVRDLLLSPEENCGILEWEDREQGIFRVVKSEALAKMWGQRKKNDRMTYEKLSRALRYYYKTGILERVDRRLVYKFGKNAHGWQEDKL
The following applies: protein: recombinant; tags: N-terminal GST; dsDNA, one strand shown. An outline of the steps:
as §1

The next test concerns the target T12, ETV3 (Homo sapiens, UniProt P41162-2 1-143).
T12 sequence: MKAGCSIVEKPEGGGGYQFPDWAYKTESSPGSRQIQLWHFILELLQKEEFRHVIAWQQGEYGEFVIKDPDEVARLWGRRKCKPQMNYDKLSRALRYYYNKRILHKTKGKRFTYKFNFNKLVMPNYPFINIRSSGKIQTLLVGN
The following applies: protein: recombinant; tags: N-terminal GST; dsDNA, one strand shown. An outline of the steps:
as §1

The next test addresses ETV6 (Homo sapiens, UniProt P41212 1-452). The following applies: protein: recombinant; tags: N-terminal GST; dsDNA, one strand shown. An outline of the steps: as §1

The record followed here is PMC7862700, “An all-to-all approach to the identification of sequence-specific readers for epigenetic DNA modifications on cytosine”.

Chain of CRX (O43186 whole entry): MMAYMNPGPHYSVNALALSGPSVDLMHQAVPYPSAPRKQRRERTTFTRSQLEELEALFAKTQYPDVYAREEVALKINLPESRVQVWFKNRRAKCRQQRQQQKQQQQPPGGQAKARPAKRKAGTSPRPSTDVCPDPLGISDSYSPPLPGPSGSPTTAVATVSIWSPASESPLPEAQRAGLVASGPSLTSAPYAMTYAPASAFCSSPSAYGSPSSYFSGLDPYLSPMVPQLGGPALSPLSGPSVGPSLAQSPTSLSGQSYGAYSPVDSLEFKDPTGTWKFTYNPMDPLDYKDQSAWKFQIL
Chain of ETV6 (P41212 whole entry): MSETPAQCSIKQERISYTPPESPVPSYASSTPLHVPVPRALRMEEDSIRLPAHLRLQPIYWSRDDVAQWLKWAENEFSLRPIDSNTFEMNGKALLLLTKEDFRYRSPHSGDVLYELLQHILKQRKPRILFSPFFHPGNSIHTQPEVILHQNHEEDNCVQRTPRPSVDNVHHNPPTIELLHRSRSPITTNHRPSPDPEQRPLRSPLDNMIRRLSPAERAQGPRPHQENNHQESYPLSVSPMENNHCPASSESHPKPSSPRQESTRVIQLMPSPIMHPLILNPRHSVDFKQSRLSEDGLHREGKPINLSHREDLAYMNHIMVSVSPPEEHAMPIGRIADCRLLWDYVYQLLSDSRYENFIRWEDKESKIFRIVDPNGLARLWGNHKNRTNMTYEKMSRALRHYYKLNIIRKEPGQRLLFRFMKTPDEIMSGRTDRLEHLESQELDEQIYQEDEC

As to ATTTCA, the binding signal with FEV was 1.25 fold enrichment (6-mer frequency, TF over GST control); with ETV5, 1.27 fold enrichment (6-mer frequency, TF over GST control); with HSF1 it was 1.26 fold enrichment (6-mer frequency, TF over GST control); with SPIC, 1.18 fold enrichment (6-mer frequency, TF over GST control); with ELF4, 1.27 fold enrichment (6-mer frequency, TF over GST control); with ELK4, 1.27 fold enrichment (6-mer frequency, TF over GST control). In addition, the binding signal was 1.28 fold enrichment (6-mer frequency, TF over GST control) in the test with ETV2; 1.16 fold enrichment (6-mer frequency, TF over GST control) in the test with ELF3; 1.22 fold enrichment (6-mer frequency, TF over GST control) with CRX; 1.25 fold enrichment (6-mer frequency, TF over GST control) with ETV1; 1.22 fold enrichment (6-mer frequency, TF over GST control) with ERF; 1.16 fold enrichment (6-mer frequency, TF over GST control) with ETV3L. The binding signal with ETS2 was 1.22 fold enrichment (6-mer frequency, TF over GST control); with SPDEF, 1.28 fold enrichment (6-mer frequency, TF over GST control); in the test with ETV7 it was 1.13 fold enrichment (6-mer frequency, TF over GST control); with ELF5, 1.25 fold enrichment (6-mer frequency, TF over GST control); with ETV3 it was 1.23 fold enrichment (6-mer frequency, TF over GST control); with ETV6, 1.27 fold enrichment (6-mer frequency, TF over GST control).
